Measured values taken from PubChem BioAssay AID493165 (National Center for Advancing Translational Sciences (NCATS), 2011).
Unmarked numbers belong to inactive results. Activity calls are given as the source filed them. The call rests on the fitted dose curve; in most records, active means well fitted curve in the direction sought with a large enough effect; inactive means no such curve, though single readings can be large or run the other way.

Test: Retest of LOPAC molecules that induce DNA re-replication in SW480 adenocarcinoma cells.
Details: Hoechst DNA content imaging, 48 h; series mostly up to 45.1 µM; activity, positive = re-replication: at the top concentration
Excerpt: NIH Molecular Libraries Probe Production Network [MLPCN] NIH Chemical Genomics Center [NCGC] MLPCN Grant: Fast Track K99 CA136555 Assay Provider: Melvin DePamphilis, NICHD, NIH Assay Overview Eukaryotic cells normally restrict genome duplication to once per cell division. When this process is aberrant, DNA re-replication occurs when cells reinitiate DNA replication before the first round of replication is complete. DNA re-replication induces the DNA damage response, arrests cell proliferation, and triggers apoptosis. The cell cycle components cyclin A, Cdt-1, Cdc6 and geminin are critical regulators of this process and their misregulation results in DNA re-replication in normal and cancer cells. To identify compounds that induce re-replication in normal cells, an image-based assay was used to measure DNA content of nuclei, as detected by the fluorescent DNA binding dye, Hoechst. Cell nuclei were imaged by a fluorescence scanning plate imager and compounds that induce DNA re-replication were identified by the increase of nuclei with elevated fluorescence intensity.
Assay Protocol Summary For screening, 250 cells in 5 uL/well were dispensed into black clear 1536-well plates (Aurora) using a solenoid-based dispenser. Following transfer of 23 nL compound or DMSO vehicle by a pin tool, the plates were incubated 48 hr at 37 C and 5% CO2. After addition of 1 uL/well Hoescht stain, the plates were incubated 40 min at 37 C, 5% CO2 and total intensity of fluorescent objects (nuclei) were enumerated by an Acumen Explorer Ex3 (TTP LabTech) fluorescence scanning plate imager (405 nm excitation, 500-530 nm emission). Keywords: NIH Roadmap, MLPCN, MLI, MLSMR, qHTS, NCGC, DNA replication, cancer

Row | SMILES | Potency | activity, positive = re-replication
1 | COc1cc2c(c(OC)c1OC)-c1ccc(OC)c(=O)cc1[C@@H](NC(C)=O)CC2 | 33.7 nM (active) | –
2 | CC(C)NP(=O)(NC(C)C)OP(=O)(NC(C)C)NC(C)C | – | 1.4%
3 | C=C(C)[C@H]1Cc2c(ccc3c2O[C@@H]2COc4cc(OC)c(OC)cc4[C@@H]2C3=O)O1 | 1070 nM (active) | –
